# Source: PubChem BioAssay
# ELG1 genotoxic = genotoxicity induction in ELG1-luciferase HEK293T cells. HEK293T ELG1-luciferase reporter, luminescence, 16 h. Potency, µM (titrated, usually from 46 µM), most hits filed as activators. hit rate 1.3% among 330,000. AID 504466; also: nearly all actives have a fitted effect of over 60% in size
#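 Genotoxic stress is detected as increased luminescence from luciferase-tagged ELG1 in HEK293T cells, measured with ONE-Glo after a 16 hr treatment at 37 °C.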
# NPC1 promoter act = activators of NPC1 promoter | Potency, µM (top dose mostly 9.22 µM), most hits filed as activators | hit rate 2.4% among 320,000 | Huh7 NPC1 promoter luciferase reporter, 24 h | AID 485313; also: nearly all actives have a fitted effect of over 60% in size
#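 Luminescence read-out of NPC1 promoter-driven luciferase in stably transfected Huh7 cells; compounds delivered in DMSO and left 24 h at 37C, 5% CO2, qHTS titration format.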
# FLuc counter = inhibits or activates purified firefly luciferase, miR-21 counter-screen. AID 588342. hit rate 6.9% among 360,000. purified FLuc, Km substrates, luminescence inhibition. Potency, µM (top dose mostly 57.5 µM), hits mostly inhibitors; also: nearly all actives have a fitted effect of over 55% in size
# Target sequence (P08659 whole entry, looked up): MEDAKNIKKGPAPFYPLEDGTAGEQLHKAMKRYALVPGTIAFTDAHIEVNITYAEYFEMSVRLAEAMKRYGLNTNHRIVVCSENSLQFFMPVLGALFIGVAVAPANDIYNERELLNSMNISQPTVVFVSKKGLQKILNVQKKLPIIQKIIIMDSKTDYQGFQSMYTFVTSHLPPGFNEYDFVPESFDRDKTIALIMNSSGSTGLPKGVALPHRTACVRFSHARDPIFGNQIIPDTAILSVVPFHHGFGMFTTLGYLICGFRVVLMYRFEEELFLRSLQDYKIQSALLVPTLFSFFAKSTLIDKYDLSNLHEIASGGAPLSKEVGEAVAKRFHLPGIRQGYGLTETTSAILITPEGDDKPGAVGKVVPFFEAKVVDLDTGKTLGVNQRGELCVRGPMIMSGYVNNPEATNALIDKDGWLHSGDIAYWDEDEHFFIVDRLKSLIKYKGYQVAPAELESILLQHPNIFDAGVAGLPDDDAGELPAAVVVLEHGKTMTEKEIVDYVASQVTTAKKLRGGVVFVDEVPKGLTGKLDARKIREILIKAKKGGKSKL
#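 Biochemical qHTS of compounds, final roughly 60 µM downward over six points, against 10 nM purified firefly luciferase using Km concentrations of substrates (10 uM D-luciferin, 10 uM ATP) in Tris acetate pH 7.5 buffer; luminescence output.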
# Rab9 prom act = Rab9 promoter activation; Huh7 Rab9 promoter-luciferase reporter, luminescence, 24 h; Potency, µM (highest dose often 9.22 µM), actives largely listed as activators; hit rate 2.8% among 320,000; AID 485297; also: nearly all actives have a fitted effect of over 60% in size
#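 Huh7 cells stably carrying Rab9 promoter–luciferase reporter, plated 1500 cells/well, compound added after 2 h and incubated 24 h at 37 °C; luciferase luminescence then read after 10 min with detection reagent.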
# SMN2 splice enh = enhancers of SMN2 splice variant expression. Potency, µM (highest dose often 46.1 µM), usual class: activators. hit rate 2.8% among 210,000. HEK293 SMN2-luciferase splicing reporter, luminescence, 30-36 h; also: nearly all actives have a fitted effect of over 55% in size
#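 HEK293 cells carry an SMN2 minigene-luciferase reporter in which exon 7 inclusion puts luciferase in frame. Cells were seeded at 2000 cells/well, attached for 10-12 hours, then exposed to compounds for 30-36 hours at 37C before ONE-Glo luminescence.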
# Hits are given with their value; n = inactive; u = inconclusive; x = no result given; [ ] = dose if it differs, or a comment. Shown are actives, neighbours in structure and some others; about 7.4% of the full set was active somewhere. Calls follow the shape of the dose curve; as a rule, active = well fitted curve in the direction sought with a large enough effect; inconclusive = small, poorly fitted or top-dose-only effect, or another doubt; inactive = no such curve, though single readings can be large; an effect the other way counts as inactive or inconclusive.
SMILES,ELG1 genotoxic,NPC1 promoter act,FLuc counter,Rab9 prom act,SMN2 splice enh
Cc1[nH]n(C(N)=S)c(=O)c1N=Nc1cccc(C(F)(F)F)c1,n,4µM,9.5µM,n[1.84 µM],x
NCCc1nnc(SCC(=O)Nc2cccc(Cl)c2)o1,n,n,n,n,x
CCOC(=O)CC(NC(=O)CCc1c(C)nc2ncnn2c1C)c1ccc(C)cc1 (stereo not drawn),n,n,n,n,n
Cc1ccc(N(CC(=O)NCc2ccc(F)cc2)S(=O)(=O)c2c(C)n[nH]c2C)cc1,n,n,n,n,x
CC(=O)Nc1ccc(-c2csc(Nc3cc(C)ccn3)n2)cc1,n,u,15µM,n,n
Fc1ccccc1-c1nnc2ccc3ccccc3n12,n,n,n,n,x
Cc1cccc(-n2ncc3c(N4CCC(C)CC4)ncnc32)c1,u,1.1µM,1.9µM,0.89µM,2.5µM
Cc1ccc(OCc2cnc(Cl)s2)c(C)c1,n,n,11µM,n,n
Cc1ccc(CNC(=O)CNS(=O)(=O)c2ccc3c(c2)C(C)(C)C(=O)N3C)cc1,n,n,n,n,x
CCC(=O)Nc1sc2c(c1C#N)CCC2,n,n,n,n,n
Cc1cc(C(=O)Cn2ncc(Cl)c(Cl)c2=O)c(C)n1CC(F)(F)F,n,n,15µM,n,u
CN(c1ccccc1)S(=O)(=O)c1nnc(NC(=O)COc2ccccc2F)s1,n,n,n,n,x
CCC(=O)Nc1ccccc1C(=O)OCC(=O)c1ccccc1,u,2.8µM,21µM,3.5µM,16µM
O=C(c1ccc2c3n(nc2c1)-c1ccc(Cl)cc1CO3)N1CCOCC1,18.3µM,2µM,9.53µM,u,x
COc1ccc(-n2nnc(C(=O)Nc3ccccc3F)c2N)cc1,x,x,2.4µM,x,7.1µM
Cc1ccc(-c2ocnc2C(=O)Nc2nc(C)cs2)cc1,n,u,u,n,x
COc1ccc(C(=O)/C=C/c2ccccc2)c(OC)c1,n,u,4.78µM,u,x
CC(=O)Nc1cc2nn(-c3ccccc3)nc2cc1Cl,1.3µM,0.56µM,1.5µM,0.5µM,11µM
CCOC(=O)c1c(NC(=O)C2c3ccccc3Oc3ccccc32)sc(C)c1CC,x,x,n,x,n
O=C(O)c1ccccc1NC(=O)c1cc2ccccc2oc1=O,u,3.55µM,7.57µM,2.82µM,x
Cc1ccc(NC(=O)CSCC(=O)NCc2ccco2)cc1,n,n,n,n,x
CCCOc1ccc(C(=O)Nc2ccc(Cl)cn2)cc1,u,0.71µM,0.85µM,0.5µM,u
Cc1ccc(/C=N/Nc2nc3ccccc3[nH]2)s1,u,2.8µM,5.4µM,2.2µM,10µM
CC1/C(=C\c2ccc(Cl)cc2)C(=O)C2CC1C2(C)C (stereo not drawn),n,n,n,n,n
CC(=O)COc1ccc2c(C)c(C)c(=O)oc2c1,u,n,n,u,n
SMILES,ELG1 genotoxic,NPC1 promoter act,FLuc counter,Rab9 prom act,SMN2 splice enh
O=C(CC(Nc1ccc(F)cc1)C(=O)OCC(=O)c1cccs1)c1ccccc1 (stereo not drawn),u,u,u,4.47µM,u
O=C(Nc1ccc(Br)cc1)c1ccco1,7.08µM,u,13.5µM,3.16µM,11.2µM
COc1cccc(NC(=O)c2ccc3snnc3c2)c1,n,u,19µM,u,u
CC(=O)Nc1ccc(Nc2nc(C)nc3c2oc2ccccc23)cc1,n,n,n,n,x
COc1ccc(CCNC(=O)c2sc3cc(C)ccc3c2Cl)cc1,n,n,n,n,n
CC(=O)Nc1ccc(C(=O)N/N=C/c2ccc(F)cc2)cc1,n,n,n,n,n
N#C/C(=C\c1ccc(Cl)cc1)c1nc(-c2cc3ccccc3oc2=O)cs1,x,x,n,x,n
CCc1ccc(CN2CCc3nc(Nc4ccc5c(c4)OCCO5)ncc3C2)cc1,x,x,n,x,x
CCCN(C(=O)CSc1n[nH]c(-c2ccc(OC)cc2)n1)c1c(N)n(Cc2ccccc2)c(=O)[nH]c1=O,n,n,11µM,n,x
O=C(CCCOc1ccc(Br)cc1)NNC(=O)c1ccncc1,n,n,n,n,x
COc1ccc2cc(C(=O)/C=C/c3cc(OC)c(O)c(OC)c3)ccc2c1,n,u,1.9µM,n,x
CC1CCc2sc(-c3n[nH]c(=S)o3)cc2C1 (stereo not drawn),u,u,6.75µM,u,10µM
COc1ccc(C(=O)/C=C/c2ccc(N(C)C)cc2)c(OC)c1,u,n,10.7µM,n,x
COc1ccc(/C=N/Nc2cc(C)nc(N3CCOCC3)n2)cc1OC,n,n,6.75µM,n,x
